In all, about 5,600 compounds went through this assay and about 390 (7%) showed an effect of 50% or more. This is one part of a sample in which strong results are shown more often than they occur. Positions of bridges follow the written chain, without caps; N, C: chain ends. Non-standard residues stand in square brackets, D forms with d. Residues, ends and D or L forms follow the SMILES beside them. hArg = N=C(N)NCCCC[C@H](N)C(=O)O; Mpa = O=C(O)CCS
Biological target: T1, Protein deacetylase HDAC6 (Homo sapiens) (UniProt Q9UBN7)
T1 sequence (whole entry): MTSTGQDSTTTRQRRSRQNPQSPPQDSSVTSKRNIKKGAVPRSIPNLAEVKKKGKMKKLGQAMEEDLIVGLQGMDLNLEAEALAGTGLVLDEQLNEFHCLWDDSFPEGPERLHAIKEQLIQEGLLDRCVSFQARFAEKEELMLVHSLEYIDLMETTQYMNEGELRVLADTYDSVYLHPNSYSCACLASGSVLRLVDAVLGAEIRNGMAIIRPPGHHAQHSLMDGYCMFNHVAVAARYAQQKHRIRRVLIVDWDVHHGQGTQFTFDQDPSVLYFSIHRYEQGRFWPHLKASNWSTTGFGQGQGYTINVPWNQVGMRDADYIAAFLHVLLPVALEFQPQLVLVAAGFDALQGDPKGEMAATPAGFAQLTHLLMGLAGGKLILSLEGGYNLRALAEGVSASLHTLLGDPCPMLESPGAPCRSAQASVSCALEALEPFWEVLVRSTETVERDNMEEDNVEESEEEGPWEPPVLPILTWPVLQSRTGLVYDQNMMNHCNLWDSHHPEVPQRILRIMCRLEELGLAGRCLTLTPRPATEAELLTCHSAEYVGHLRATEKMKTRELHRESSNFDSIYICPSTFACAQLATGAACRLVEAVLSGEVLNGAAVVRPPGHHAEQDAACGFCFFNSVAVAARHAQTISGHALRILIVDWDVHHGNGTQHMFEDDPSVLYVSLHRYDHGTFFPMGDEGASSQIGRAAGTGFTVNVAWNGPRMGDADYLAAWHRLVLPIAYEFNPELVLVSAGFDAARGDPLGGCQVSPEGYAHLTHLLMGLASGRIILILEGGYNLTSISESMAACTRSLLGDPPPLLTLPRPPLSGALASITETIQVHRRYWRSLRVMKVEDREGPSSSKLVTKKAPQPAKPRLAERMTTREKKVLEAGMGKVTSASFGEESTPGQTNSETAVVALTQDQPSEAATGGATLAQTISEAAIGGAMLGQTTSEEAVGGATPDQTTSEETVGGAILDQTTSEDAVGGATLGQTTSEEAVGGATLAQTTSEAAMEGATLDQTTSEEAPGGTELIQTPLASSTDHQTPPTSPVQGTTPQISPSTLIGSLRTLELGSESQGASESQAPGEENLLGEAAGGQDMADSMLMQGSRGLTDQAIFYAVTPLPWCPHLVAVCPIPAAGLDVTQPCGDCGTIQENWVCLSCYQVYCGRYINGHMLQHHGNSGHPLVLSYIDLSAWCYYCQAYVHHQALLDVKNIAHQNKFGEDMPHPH
Conditions: at 10 µM

SMILES | inhibition [%]
NS(=O)(=O)c1cc(C(=O)O)cc(N2CCCC2)c1Oc1ccccc1 | 1.91
O=[N+]([O-])c1cccc2c(Br)n[nH]c12 | -0.83
O=C(O)c1cc(O)c2c(Cl)cc(Cl)cc2n1 | 6.69
c1ccc(-c2n[nH]c3c2oc2ccccc23)cc1 | 95
CC1(C)C(/C=C/C=C/C=C/C=C2\N(CCCCS(=O)(=O)O)c3ccc4ccccc4c3C2(C)C)=[N+](CCCCS(=O)(=O)[O-])c2ccc3ccccc3c21 | 21.1
CC(C)(O)CNc1nc(Nc2ccnc(C(F)(F)F)c2)nc(-c2cccc(C(F)(F)F)n2)n1 | 36.2
CC(N)CCCC(C)(C)O (stereo unspecified) | 6.48
CCCCCCCCOc1ccccc1C(=O)Nc1ccc(C(=O)OCC[N+](C)(CC)CC)cc1 | -3.51
CC(=O)Nc1cccc(O)c1 | 34.1
Cn1cc(C2=C(c3cn(CCCSC(=N)N)c4ccccc34)C(=O)NC2=O)c2ccccc21 | -2.47
CNC(=O)c1ccc(C)c(-n2c(C)cc(OCc3ccc(F)cc3F)c(Br)c2=O)c1 | 72.6
O=c1c(O)c(-c2ccc(O)cc2O)oc2cc(O)cc(O)c12 | 92.5
C[C@]12CCC(=O)C=C1CC[C@@H]1[C@@H]2[C@@H](O)C[C@@]2(C)[C@H]1CC[C@]2(O)C(=O)CO | 12
FC(F)(F)c1ccccc1-c1cc(C(F)(F)F)c2[nH]c(C3=NOC4(CCCCC4)C3)nc2c1 | -8.26
Clc1cccc(-n2nnnc2NCc2ccccc2Oc2ccccn2)c1Cl | 0.62
N=C(N)NCCCC[C@@H]1NC(=O)CCSSC[C@@H](C(N)=O)NC(=O)[C@@H]2CCCN2C(=O)[C@H](Cc2c[nH]c3ccccc23)NC(=O)[C@H](CC(=O)O)NC(=O)CNC1=O ([Mpa][hArg]GDWPC-NH2; disulfide 1-7) | 6.3
COc1ccc(/C=C/C(=O)Nc2ccccc2C(=O)O)cc1OC | 40.8
CC(=O)Oc1ccccc1C(=O)O | 2.2
O=c1c2c(c1=O)N(CCP(=O)(O)O)CCCN2 | 12.1
O=C(NCCS(=O)(=O)c1ccc(C(F)(F)F)cn1)c1ccc(Cl)cc1 | -5.62
C[n+]1cccc(C(=O)[O-])c1 | 7.12
CCCc1nc2c(C)cc(-c3nc4ccccc4n3C)cc2n1Cc1ccc(-c2ccccc2C(=O)O)cc1 | 65
CN(C)C(=O)n1nnnc1Cc1ccc(-c2ccccc2)cc1 | 26.8
CCCC(=O)Nc1ncnc2c1ncn2C1O[C@@H]2COP(=O)(O)O[C@H]2[C@H]1OC(=O)CCC (stereo partly specified) | 3.41
c1ccc2sc(SN3CCOCC3)nc2c1 | 58.2
O=C(CN1CCNCC1)NC1CCCCC1 | 18.3

SMILES | inhibition [%]
O=C(OCC(O)CO)c1ccccc1Nc1ccnc2cc(Cl)ccc12 (stereo unspecified) | 94.8
CCOC(=O)Nc1ccc2c(c1)N(C(=O)CN(CC)CC)c1ccccc1CC2 | 18.9
C[C@@](Cc1ccc(O)c(O)c1)(NN)C(=O)O | -8.77
c1ccc(N2CCN(Cc3nc4ccccc4[nH]3)CC2)nc1 | 20.5
CCCCCCCCCCCCCCCC[N+](C)(C)Cc1ccccc1 | 36.2
CSC[C@H](N)C(=O)O | 15.3
O=C(c1ccc(-c2ccc(Cl)cc2)o1)N(Cc1ccccn1)c1ccc(N2CCNCC2)cc1 | 9.26
COc1ccc(-c2cc(=O)c3c(OC)c(OC)c(OC)c(OC)c3o2)cc1 | 44.4
Cc1csc(-c2nnc(Nc3ccc(Oc4ncccc4-c4ccnc(N)n4)cc3)c3ccccc23)c1 | 72.1
CN(C)Cc1c(C(=O)NCCOc2ccc(C(=O)NO)cc2)oc2ccccc12 | 102
CN1CCN(CC/C=C2/c3ccccc3Sc3ccc(S(=O)(=O)N(C)C)cc32)CC1 | 30.4
CCS(=O)(=O)c1ccc2oc(-c3ccc4ccccc4c3)nc2c1 | 97.2
C=CCN1CCN(c2nc3ccccc3nc2C#N)CC1 | 32.5
O=C(Nc1c[nH]nc1-c1nc2ccc(CN3CCOCC3)cc2[nH]1)NC1CC1 | 32.3
O=C(c1ccc2c(c1)OCO2)N1CCCCC1 | 21.9
COc1ccccc1N1CCN(CCCCNC(=O)c2ccc(-c3ccc(C(C)=O)cc3)cc2)CC1 | 1.38
Oc1ccc(OCc2ccccc2)cc1 | 98.1
C[N+](C)(C)CC[N+]1(C)Cc2c(Cl)c(Cl)c(Cl)c(Cl)c2C1 | 10.9
CC(C)C(=O)OC[C@@]1(N=[N+]=[N-])O[C@@H](n2ccc(N)nc2=O)[C@H](OC(=O)C(C)C)[C@@H]1OC(=O)C(C)C | 10.6
Cc1c(Nc2ncccc2C(=O)O)cccc1C(F)(F)F | 89.7
CCn1c(=O)/c(=C2\Sc3ccccc3N2C)s/c1=C\c1cccc[n+]1CC | 3.58
Nc1nc2c(c(N3CCNCC3)n1)CCC1=C2[C@@H]2CCCC[C@@H]2O1 | -3.26
CC(=O)Oc1ccccc1C(=O)Oc1ccccc1C(=O)O | 41
COc1ccc(CNC(=O)c2sc3nc(C)cc(C)c3c2N)cc1 | 2.68
CNC(=N)NC(=O)Nc1c(C)cccc1C | 27.8

Source: ChEMBL document CHEMBL4808148, “HDAC6 screening dataset using tau-based substrate in an enzymatic assay yields selective inhibitors and activators” (2021)
